Each structure is given as a SMILES string. Records with an inconclusive call do not appear. For part of these data: Potency and affinity values are given separately. Active and inactive are the calls of the source.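 How the source made its calls, unless noted: active means dose-response curve with midpoint inside the tested range, moderate steepness, significant amplitude and little compound fluorescence or bead-attachment interference; inactive means the rest.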

Test [1] deals with Cell division control protein 42 homolog (Homo sapiens) (UniProt P60953). Nature of the test: inhibition of fluorescent GTP binding to constitutively active Cdc42 – biochemical, multiplex bead flow cytometry, Bodipy-FL-GTP, dose response (AID 1333;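 active means fitted half-maximal concentration within the tested dose range, moderate curve steepness, a statistically real signal drop, and little compound fluorescence or tag-binding interference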). (In flow cytometry, cells or beads pass a laser one at a time.)
Chain of Cell division control protein 42 homolog (Homo sapiens) (P60953 whole entry, looked up): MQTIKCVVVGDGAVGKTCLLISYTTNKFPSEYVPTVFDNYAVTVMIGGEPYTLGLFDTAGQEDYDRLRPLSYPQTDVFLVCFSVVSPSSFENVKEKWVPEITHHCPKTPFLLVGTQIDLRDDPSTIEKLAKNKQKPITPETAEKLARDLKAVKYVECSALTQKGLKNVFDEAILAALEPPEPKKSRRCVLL
For test [2] the target is unchanged. Nature of the test: inhibition of fluorescent GTP binding to wildtype Cdc42 – biochemical, multiplex bead flow cytometry, Bodipy-FL-GTP, dose response (AID 1334;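 active means fitted half-maximal concentration within the tested range, moderate curve steepness, significant signal drop, and little compound fluorescence or bead-linkage interference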). Particulars: bead-based flow cytometry, Bodipy-FL-GTP binding to GST-Cdc42; at 100 µM (top of the series) unless noted.
The target in test [3] is GTPase HRas (Homo sapiens) (UniProt P01112). Nature of the test: Ras wt fluorescent GTP loading blockade – biochemical, wildtype, multiplex bead flow cytometry, dose response (AID 1335;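 active means fitted half-maximal concentration within 10 nM to 100 µM, steepness 0.5 to 2, significant signal drop, low assay interference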). Particulars: bead-based flow cytometry, Bodipy-GTP binding to GST-Ras; at 100 µM (top of the series) unless noted.
Chain of GTPase HRas (Homo sapiens) (P01112 whole entry, looked up): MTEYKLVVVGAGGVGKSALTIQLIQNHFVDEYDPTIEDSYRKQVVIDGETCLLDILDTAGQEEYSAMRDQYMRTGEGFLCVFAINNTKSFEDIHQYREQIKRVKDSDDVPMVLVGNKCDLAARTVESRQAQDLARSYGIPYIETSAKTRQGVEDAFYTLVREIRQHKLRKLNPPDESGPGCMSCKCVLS
Test [4] has as its system Ras-related protein Rab-7a (dog), GTP binding. Nature of the test: blockers of fluorescent GTP binding to Rab7 – biochemical, wildtype, multiplex bead flow cytometry, dose response (AID 1336; call rule not given here).
Test [5] deals with Ras-related C3 botulinum toxin substrate 1 (Homo sapiens) (UniProt P63000). Nature of the test: inhibition of wildtype Rac1 nucleotide loading – biochemical, multiplex bead flow cytometry, dose response (AID 1340;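 active means dose curve with midpoint inside tested range, moderate steepness, plateau gap beyond fit error, low compound glow and bead-link interference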). The note with it: GST-Rac1 beads, Bodipy-FL-GTP binding; at 100 µM (top of the series) unless noted.
Test [6] concerns the target GTPase HRas (Homo sapiens) (UniProt P01112). Nature of the test: blockade of GTP loading onto mutant Ras – biochemical, activated mutant, multiplex bead flow cytometry, dose response (AID 1341).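 Further: GST-tagged constitutively activated Ras mutant immobilized on beads and multiplexed with other GTPases.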
A short description of test [7]: rapamycin-like changes in RPL19A-GFP expression – cell-based, S. cerevisiae, multiplex flow cytometry, primary screen (AID 1862; in the data active means percent of DMSO control GFP below about 86%;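 further: lower values mimic rapamycin by blocking the RPL19A rise seen in DMSO cells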). Particulars: S. cerevisiae RPL19A-GFP strain, flow cytometry fluorescence, 3 h; at 10 µM; stronger effect = lower value.
Test [8] in a line: TOR pathway GLN3 branch reporter MEP2-GFP changes – S. cerevisiae, multiplex flow cytometry, primary screen (AID 1867;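 active means GFP response, as percent of the DMSO control, above the screen-wide mean plus 3 SD, about 139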;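 further: median GFP channel fluorescence of barcode-gated MEP2-GFP cells measured by flow cytometry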). The note with it: S. cerevisiae MEP2-GFP strain, 3 h, at 10 µM, stronger effect = higher value, 100% means same as DMSO wells.
Test [9] can be described thus: TOR pathway RTG branch CIT2 reporter changes – S. cerevisiae, GFP fusion, multiplex flow cytometry, primary screen (AID 1870;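 active means percent response above a set limit, the screen-wide mean plus 3 SD, cut at about 130% in these data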;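 further: barcoded CIT2-GFP strain pooled with four other GFP strains with rapamycin as positive control; median GFP fluorescence per well over plate mean of DMSO wells so 100% = DMSO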). Particulars: S. cerevisiae CIT2-GFP expression, 3 h, at 10 µM, stronger effect = higher value.
The nature of test [10]: TOR pathway LAP4-GFP level changes – S. cerevisiae, multiplex flow cytometry, primary screen (AID 1873;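 active means GFP signal, as percent of the solvent control, above the screen mean plus 3 SD, about 149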). The note with it: S. cerevisiae LAP4-GFP expression, 3 h, at 10 µM, stronger effect = higher value.
Test [11] in a line: yeast AGP1-GFP level changes, GLN3 branch – cell-based, multiplex flow cytometry, S. cerevisiae, primary screen (AID 1887;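 active means GFP signal above the screen-wide mean plus 3 SD, that is over about 124.5% of the solvent control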;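 further: AGP1-GFP fusion strain of S. cerevisiae within a five-strain barcoded multiplex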). Particulars: 3 h, at 10 µM, stronger effect = higher value.
Test [12] is described as follows: reduced mouse 2C T cell binding to pMHC/ICAM-1 vesicles – MLPCN validation set, flow cytometry, LFA-1/ICAM-1 modulator project, pilot screen (AID 2523;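 active means response below a set limit, under 55% cells CD8-positive and vesicle-bound, and CD8 cells' 90th-percentile brightness under 279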;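 on vesicle binding response: mean PE anti-B7-1 fluorescence of CD8+ cells relative to row control; 100% = QL9-loaded vesicles with DMSO vehicle in the same plate row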). Particulars: 2C mouse CD8+ T cells, at 7 µM, stronger effect = lower value; double positive events: measured here: CD8+/vesicle+ event percentage.
Test [13] concerns the target Integrin beta-1 (Homo sapiens) + Integrin alpha-4 (Homo sapiens) (UniProt P13612+P05556). Nature of the test: alpha4beta1 integrin LIBS antibody binding reduction – U937 cells, HUTS-21 mAb, flow cytometry, validation set, VLA-4 allosteric modulator project, pilot screen (AID 2674;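 active means inhibition above 50%, about 3 SD of the validation set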;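 further: antibody binding induced by the VLA-4 ligand LDV present at three times its Kd; 0% = LDV ligand with antibody and no compound and 100% = antibody without LDV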). Particulars: HUTS-21 LIBS mAb binding, at 6.7 µM, stronger effect = higher value, binding induced by LDV ligand.

Test [14] can be described thus: calorie-restriction mimetic ROS inhibitors, yeast – validation compound set, pilot screen (AID 2706;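 active means superoxide response below 65% of plate, a cut near 3 SD across the whole screen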;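 further: yeast exposed to compound for one week at 30 degrees C before staining; 100% = mean of all compound wells on the same plate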). Particulars: S. cerevisiae aging, superoxide DHE fluorescence; at 10 µM; stronger effect = lower value.
The target of test [15] is Beta-adrenergic receptor kinase 1 (Homo sapiens) (UniProt P25098). Nature of the test: GRK2 binders displacing RNA aptamer, biochemical, validation, human GRK2, bead flow cytometry (AID 488806;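 active means aptamer binding inhibition above 30%, about 3 SD of noise from non-fluorescent compounds; inactive means inhibition at or below 30%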). The note with it: bead-bound GRK2, FAM-aptamer displacement, at 10 µM, stronger effect = higher value.
Chain of Beta-adrenergic receptor kinase 1 (Homo sapiens) (P25098 whole entry, looked up): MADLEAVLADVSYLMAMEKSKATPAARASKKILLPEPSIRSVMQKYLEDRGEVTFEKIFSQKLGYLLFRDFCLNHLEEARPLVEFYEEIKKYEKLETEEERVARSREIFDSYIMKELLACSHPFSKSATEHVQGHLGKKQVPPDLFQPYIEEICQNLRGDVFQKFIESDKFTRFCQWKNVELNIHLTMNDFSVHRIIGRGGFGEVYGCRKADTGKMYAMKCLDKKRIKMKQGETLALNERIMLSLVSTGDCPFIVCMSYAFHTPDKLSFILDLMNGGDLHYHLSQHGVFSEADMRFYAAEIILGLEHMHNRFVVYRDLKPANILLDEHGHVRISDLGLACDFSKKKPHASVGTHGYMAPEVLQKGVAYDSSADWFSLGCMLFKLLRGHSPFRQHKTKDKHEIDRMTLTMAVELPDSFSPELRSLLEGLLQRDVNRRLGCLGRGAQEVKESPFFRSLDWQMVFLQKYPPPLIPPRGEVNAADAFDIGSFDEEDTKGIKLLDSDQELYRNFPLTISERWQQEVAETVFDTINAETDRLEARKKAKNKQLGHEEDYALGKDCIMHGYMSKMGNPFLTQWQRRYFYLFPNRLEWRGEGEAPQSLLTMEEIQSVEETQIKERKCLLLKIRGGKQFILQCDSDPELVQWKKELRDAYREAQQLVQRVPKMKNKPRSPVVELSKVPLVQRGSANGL
The target in test [16] is Beta-2 adrenergic receptor (Homo sapiens) (UniProt P07550). Nature of the test: agonist-induced loss of surface beta2AR – cell-based, FAP fluorogen, flow cytometry, validation set, pilot screen (AID 504459;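 active means percent response above 42, roughly 3 SD of non-fluorescent test compounds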;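 further: agonist-driven loss of surface beta2AR via internalization measured by FAP dye flow cytometry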). Particulars: Am2.2-beta2AR cells, at 10 µM, stronger effect = higher value.
Chain of Beta-2 adrenergic receptor (Homo sapiens) (P07550 whole entry, looked up): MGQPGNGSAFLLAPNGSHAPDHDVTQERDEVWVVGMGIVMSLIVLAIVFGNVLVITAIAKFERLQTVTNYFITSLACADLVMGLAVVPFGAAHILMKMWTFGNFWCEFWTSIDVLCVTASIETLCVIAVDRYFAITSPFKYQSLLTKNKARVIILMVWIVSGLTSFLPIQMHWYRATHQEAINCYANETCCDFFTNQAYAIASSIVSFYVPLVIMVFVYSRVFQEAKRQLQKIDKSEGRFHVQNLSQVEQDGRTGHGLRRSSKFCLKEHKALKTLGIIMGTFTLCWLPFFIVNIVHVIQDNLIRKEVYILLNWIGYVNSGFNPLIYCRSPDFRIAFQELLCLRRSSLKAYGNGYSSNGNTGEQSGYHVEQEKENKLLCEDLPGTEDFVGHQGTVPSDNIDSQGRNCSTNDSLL
In test [17] the target is AP-2 complex subunit beta (Homo sapiens) (UniProt P63010). Nature of the test: beta-arrestin/AP2 interaction blockers – biochemical, validation set, GST-AP2 beads, flow cytometry, pilot screen (AID 504541;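 active means inhibition above 54%, about 3 SD of non-fluorescent compounds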;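 further: AP2 carries R879A mutation and is captured from E. coli lysate; bead-bound FITC arrestin peptide fluorescence measuring arrestin peptide binding to AP2; 0% = DMSO wells and 100% = excess unlabeled arrestin peptide control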). The note with it: FITC arrestin peptide, at 10 µM, stronger effect = higher value, AP2 beta2 appendage fragment, R879A mutant.
Test [18] can be described thus: cytosolic pH regulators acting via V-ATPase – S. cerevisiae, pHLuorin, HTS validation (AID 504600; in the data active means response above about 15%;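 further: plate controls were DMSO for no effect and reference compound for full effect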). Particulars: V-ATPase proton transport, at 10 µM, stronger effect = higher value.
The subject of test [19] is anti-desmoglein-3 scFv antibody binding to human DSG3. Nature of the test: blockers of pathogenic pemphigus antibody–desmoglein-3 binding – biochemical, validation compound set, bead-based, flow cytometry, pilot screen (AID 588368;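 active means binding below the plate cutoff, the plate median minus 3 SD, with a reading above zero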;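 further: signal is the median channel fluorescence of bead-bound GFP antibody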). The note with it: Protein G beads, DSG3-Fc, scFv-GFP binding, at 10 µM, stronger effect = lower value.
Test [20] can be described thus: Nile Red efflux blockade in pump-expressing yeast – validation compound set, multiplex, phenotypic, pilot screen (AID 588506;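 active means efflux inhibition above 0.42, the validation set average plus 4 SD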;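 further: Nile Red retained in cells so higher fluorescence means more efflux inhibition; 0 = negative control wells and 1 = enniatin B 25 µM full block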). The note with it: S. cerevisiae pump-expressing triplex, Nile Red efflux flow cytometry; at 10 µM; stronger effect = higher value; the pumps come from Candida albicans.
The target in test [21] is ATP-binding cassette sub-family B member 6 (Homo sapiens) (UniProt Q9NP58). Nature of the test: blockers of ABCB6-driven porphyrin uptake – K562-ABCB6 cells, flow cytometry, validation set, pilot screen (AID 588550;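 active means inhibition above the screen-wide mean plus 3 SD, about 51%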;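 further: 0% = DMSO wells and 100% = benzethonium chloride 70 µM positive control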). Particulars: K562-ABCB6 porphyrin accumulation, 1 h, at 10 µM, stronger effect = higher value.
Chain of ATP-binding cassette sub-family B member 6 (Homo sapiens) (Q9NP58 whole entry, looked up): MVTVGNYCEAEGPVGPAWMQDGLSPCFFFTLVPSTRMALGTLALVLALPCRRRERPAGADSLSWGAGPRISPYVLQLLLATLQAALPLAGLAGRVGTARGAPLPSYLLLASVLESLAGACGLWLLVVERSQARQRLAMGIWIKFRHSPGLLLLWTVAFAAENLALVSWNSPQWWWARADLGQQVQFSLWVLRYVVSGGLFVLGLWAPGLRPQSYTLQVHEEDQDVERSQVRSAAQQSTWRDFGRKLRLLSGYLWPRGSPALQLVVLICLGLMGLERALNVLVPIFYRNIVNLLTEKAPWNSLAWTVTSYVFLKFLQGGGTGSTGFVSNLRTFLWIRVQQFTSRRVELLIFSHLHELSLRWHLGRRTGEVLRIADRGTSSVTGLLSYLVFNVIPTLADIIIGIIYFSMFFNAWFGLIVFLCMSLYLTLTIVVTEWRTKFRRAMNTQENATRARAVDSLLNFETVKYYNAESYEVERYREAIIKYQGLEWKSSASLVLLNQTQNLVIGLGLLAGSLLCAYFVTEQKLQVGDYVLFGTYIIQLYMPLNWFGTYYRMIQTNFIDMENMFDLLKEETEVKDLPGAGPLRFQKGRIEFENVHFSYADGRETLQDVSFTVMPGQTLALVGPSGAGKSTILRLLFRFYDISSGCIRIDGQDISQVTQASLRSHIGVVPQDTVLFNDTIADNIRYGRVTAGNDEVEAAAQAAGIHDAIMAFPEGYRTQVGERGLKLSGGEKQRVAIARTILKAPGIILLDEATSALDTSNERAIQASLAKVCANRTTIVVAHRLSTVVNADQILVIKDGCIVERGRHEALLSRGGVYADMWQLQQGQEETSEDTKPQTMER
Test [22] is described as follows: AML differentiation inducers, ER-HoxA9 marrow cells – cell-based, GFP/MAC1 double positive, flow cytometry, validation set, primary screen (AID 588685;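 active means differentiation response of at least 50%, scaled between solvent and reference control, from cells with both markers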;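 further: compound exposure lasts four days before antibody staining and flow analysis; 0% = DMSO wells and 100% = 5 µM fulvestrant positive control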). Particulars: stronger effect = higher value, normalized: vehicle 0, fulvestrant 100.
A short description of test [23]: hit retest on RPL19A-GFP reporter strain – cell-based, S. cerevisiae, flow cytometry, cherry picks, mother/daughter gates, confirmation (AID 2270;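 active means GFP response below 50% of the DMSO control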). Particulars: 3 h, at 10 µM, stronger effect = lower value, 100 = same GFP as DMSO wells.
Test [24] can be described thus: yeast TOR pathway reporter LAP4-GFP change – cell-based, cherry picks, flow cytometry, mother/daughter gates, confirmation (AID 2271;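 active means GFP response above 150% of the DMSO control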;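 further: ratio of sample to DMSO plate mean so 100% equals DMSO level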). Particulars: S. cerevisiae LAP4-GFP strain, 3 h, at 10 µM, stronger effect = higher value, 100 means same as DMSO control.
Test [25] can be described thus: TOR pathway reporter MEP2-GFP, retest of hits – S. cerevisiae, flow cytometry GFP, cherry picks, confirmation (AID 2272;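 active means GFP response above 150% of the DMSO control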;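 further: ratio of well signal to plate DMSO mean so 100% equals DMSO level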). Particulars: S. cerevisiae MEP2-GFP strain, 3 h, at 10 µM, stronger effect = higher value.
A short description of test [26]: yeast AGP1-GFP fluorescence change, single-dose – cell-based, flow cytometry, S. cerevisiae, cherry picks, confirmation (AID 2273;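 active means GFP response above 150% of the DMSO level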;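 further: median GFP channel fluorescence over the whole cell population gate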). Particulars: S. cerevisiae AGP1-GFP strain, 3 h, at 10 µM.
The nature of test [27]: TOR pathway CIT2 reporter hit retest – S. cerevisiae, GFP fusion, cherry picks, mother/daughter gates, confirmation (AID 2274;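 active means GFP response above 150% of the DMSO level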). The note with it: S. cerevisiae CIT2-GFP strain, flow cytometry, 3 h, at 10 µM, stronger effect = higher value.
Where [28] appears, read: measured here: daughter cell gate.
Setting [29] is: measured here: mother cell gate.
Setting [30] is: measured here: daughter cell gate response.
Where [31] appears, read: measured here: mother cell gate response.

Chain of Integrin beta-1 (Homo sapiens) + Integrin alpha-4 (Homo sapiens) (P05556 whole entry, looked up): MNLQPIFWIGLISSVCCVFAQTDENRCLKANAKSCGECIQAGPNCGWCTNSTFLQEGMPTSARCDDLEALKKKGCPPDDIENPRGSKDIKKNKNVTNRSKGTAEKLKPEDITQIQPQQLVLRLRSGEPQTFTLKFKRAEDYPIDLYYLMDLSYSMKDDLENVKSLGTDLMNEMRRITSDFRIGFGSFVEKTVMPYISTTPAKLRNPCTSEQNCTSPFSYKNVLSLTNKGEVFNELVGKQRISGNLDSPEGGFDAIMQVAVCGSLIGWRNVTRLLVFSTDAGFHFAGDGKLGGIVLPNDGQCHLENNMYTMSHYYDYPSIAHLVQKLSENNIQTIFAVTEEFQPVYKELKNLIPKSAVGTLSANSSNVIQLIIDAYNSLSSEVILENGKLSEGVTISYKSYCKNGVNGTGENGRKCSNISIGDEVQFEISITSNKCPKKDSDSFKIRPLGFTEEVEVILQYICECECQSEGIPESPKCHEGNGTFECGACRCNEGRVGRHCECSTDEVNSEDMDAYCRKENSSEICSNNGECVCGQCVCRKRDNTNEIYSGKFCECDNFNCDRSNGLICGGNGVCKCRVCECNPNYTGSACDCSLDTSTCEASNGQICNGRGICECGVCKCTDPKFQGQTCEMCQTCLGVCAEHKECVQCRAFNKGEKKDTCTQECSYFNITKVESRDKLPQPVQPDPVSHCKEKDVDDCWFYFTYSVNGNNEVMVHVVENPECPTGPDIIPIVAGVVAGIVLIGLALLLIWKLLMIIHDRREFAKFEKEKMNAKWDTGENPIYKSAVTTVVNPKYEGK
Chain of Integrin beta-1 (Homo sapiens) + Integrin alpha-4 (Homo sapiens) (P13612 whole entry, looked up): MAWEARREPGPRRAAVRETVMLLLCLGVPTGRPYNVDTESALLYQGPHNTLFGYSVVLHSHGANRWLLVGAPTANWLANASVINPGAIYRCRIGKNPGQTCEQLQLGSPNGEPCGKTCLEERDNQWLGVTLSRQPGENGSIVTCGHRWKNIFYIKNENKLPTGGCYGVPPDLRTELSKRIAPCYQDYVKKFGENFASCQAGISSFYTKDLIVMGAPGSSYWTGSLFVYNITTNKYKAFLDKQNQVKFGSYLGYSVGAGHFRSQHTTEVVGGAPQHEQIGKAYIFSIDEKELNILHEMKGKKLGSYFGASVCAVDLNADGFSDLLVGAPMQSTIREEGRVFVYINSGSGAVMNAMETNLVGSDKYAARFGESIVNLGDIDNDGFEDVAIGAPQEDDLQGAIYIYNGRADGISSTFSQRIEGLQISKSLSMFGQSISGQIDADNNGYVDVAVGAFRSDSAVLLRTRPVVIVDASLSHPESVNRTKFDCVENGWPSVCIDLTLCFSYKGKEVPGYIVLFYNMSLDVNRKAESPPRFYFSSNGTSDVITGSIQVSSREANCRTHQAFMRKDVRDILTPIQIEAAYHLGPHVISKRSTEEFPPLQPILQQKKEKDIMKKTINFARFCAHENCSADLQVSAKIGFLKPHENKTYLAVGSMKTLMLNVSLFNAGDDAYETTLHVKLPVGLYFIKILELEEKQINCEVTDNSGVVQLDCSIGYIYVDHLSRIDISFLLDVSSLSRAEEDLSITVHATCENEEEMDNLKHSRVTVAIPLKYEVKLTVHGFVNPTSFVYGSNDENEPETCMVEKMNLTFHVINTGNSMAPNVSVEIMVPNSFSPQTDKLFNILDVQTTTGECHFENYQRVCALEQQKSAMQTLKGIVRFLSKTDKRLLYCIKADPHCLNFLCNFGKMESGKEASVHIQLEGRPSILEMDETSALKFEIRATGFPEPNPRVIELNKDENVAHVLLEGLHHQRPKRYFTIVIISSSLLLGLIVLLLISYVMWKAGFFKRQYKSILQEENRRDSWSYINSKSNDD

Regarding `CC(C)(C)NC(=O)c1ccc2nsnc2c1`, the compound was called inactive in [1], in test [4] and in test [6]. Moreover, the fluorescence, percent of control (lower = inhibition) in test [2] came out at 52.7%. For the same compound, in test [3], the GTP binding, percent of control was determined as 66.2%. In test [5], this compound came in with a GTP binding signal, raw median fluorescence (lower = inhibition) (MCF (arbitrary fluorescence units)) of 213.

Turning to `CN1C(=O)N(C)c2ccc(C=O)c3cccc1c23`, the call in test [1], in test [4] and in test [6] was inactive. The fluorescence, percent of control (lower = inhibition) in test [2] turned out to be 36.5%. In [3], this compound yielded a GTP binding, percent of control of 82.8%.

On to `COc1ccccc1NCc1sc(C(=O)O)cc1C`, for which the result in test [1], in [4] and in [6] was inactive. For the same compound, the fluorescence, percent of control (lower = inhibition) in test [2] turned out to be 64.9%. Moreover, the GTP binding, percent of control in [3] amounted to 86.4%.

As usually defined, the inhibition is the percentage by which the read-out fell short of the control. Take `O=C(O)c1ccccc1OCCOc1ccccc1`: the result in test [1], in test [4] and in [6] was inactive. This compound also returned a fluorescence, percent of control (lower = inhibition) in test [2] of 82.8%. The GTP binding, percent of control in [3] worked out at 81.1%. The same compound came in with a GTP binding signal, raw median fluorescence (lower = inhibition) (MCF (arbitrary fluorescence units)) in test [5] of 297. The percent of DMSO control GFP in test [7] is 93.4% (inactive). Moreover, the GFP response vs DMSO was 98.8% (inactive) in [8] and 129% (inactive) in test [10]. The percent response of DMSO control in test [9] was 83.1% (inactive). In test [11], the GFP response, % of DMSO was 77.1% (inactive). The compound further had a double positive events in test [12] of 66%. In addition, in test [12], the vesicle binding response is 133% (inactive). Further, the inhibition in [13] was 2.55% (inactive); in test [17], 52.1% (inactive); in [21] it was 8% (inactive). In addition, the superoxide response (% of plate) in test [14] is 43.5% (active). In test [15], the aptamer binding inhibition was 2% (inactive). For the same compound, the response is 32.2% (inactive) in test [16] and -1.15% (inactive) in test [18]. Further, the binding (% of control) in test [19] was 96% (inactive). Further, the efflux inhibition (fraction of control) in [20] is 0.74 (active). In addition, the differentiation response in test [22] was 34.6% (inactive).

Take `O=C(NC1CCCCC1)c1cc([N+](=O)[O-])[nH]n1`: the compound was classed as inactive in test [1], in test [4] and in [6]. In addition, the fluorescence, percent of control (lower = inhibition) in test [2] came out at 37.3%. The compound further displayed a GTP binding, percent of control in [3] of 80.1%.

As for `COCCn1c(=S)[nH]c2cc(C(=O)N3CCc4ccccc4C3)ccc2c1=O`, the result in [1], in test [4] and in test [6] was inactive. In [2], this compound gave a fluorescence, percent of control (lower = inhibition) of 35.6%. In addition, the GTP binding, percent of control in [3] stood at 83.9%.

For the compound `COc1cc(/C=N\NC(=O)c2sc(N)nc2C)cc(OC)c1OC`, the compound was called inactive in test [1], in test [4] and in test [6]. In [2], this compound displayed a fluorescence, percent of control (lower = inhibition) of 39.4%. The compound further displayed a GTP binding, percent of control in [3] of 51.7%.

For the compound `CCS(=O)(=O)N1N=C(c2cccc(NS(C)(=O)=O)c2)CC1c1ccc(C)cc1` (stereo not given), the result in [1], in test [4] and in test [6] was inactive. Moreover, the GTP binding signal, raw median fluorescence (lower = inhibition) (MCF (arbitrary fluorescence units)) in test [5] came out at 230. In addition, the GFP response vs DMSO is 100% (inactive) in test [23], 99.1% in [23] (setting [28]), 101% in [23] (setting [29]) and 116% (inactive) in [25]. For the same compound, the values for the GFP response relative to DMSO in test [24], in [24] (setting [30]) and in test [24] (setting [31]) were 101% (inactive), 97.5% and 100%, respectively. Further, the GFP response, % of DMSO in [26] is 104% (inactive); in [27], 108% (inactive); in [27] (setting [28]), 105%; in test [27] (setting [29]) it was 108%.

For `O=C(O)c1ccc(COc2ccccc2Cl)o1`, the call in test [1], in test [4] and in test [6] was inactive. The same compound yielded a fluorescence, percent of control (lower = inhibition) in test [2] of 73.5%. The compound also displayed a GTP binding, percent of control in [3] of 96.7%.

With `CCCS(=O)(=O)c1nnnn1-c1cccc(OC)c1`, the call in [1], in test [4] and in test [6] was inactive. The same compound gave a GTP binding, percent of control in test [3] of 71.2%. This compound had a GTP binding signal, raw median fluorescence (lower = inhibition) (MCF (arbitrary fluorescence units)) in test [5] of 230. Further, the GFP response vs DMSO was 87.7% (inactive) in [23], 84.6% in [23] (setting [28]), 83.9% in test [23] (setting [29]) and 119% (inactive) in [25]. The GFP response relative to DMSO in test [24] is 176% (active); in [24] (setting [30]) it was 154%; in [24] (setting [31]) it was 178%. In addition, the GFP response, % of DMSO was 106% (inactive) in test [26], 74.8% (inactive) in test [27], 74.6% in test [27] (setting [28]) and 65.8% in test [27] (setting [29]).

The values above are taken from PubChem BioAssay.
